From ChEMBL document CHEMBL1157539, “Thousands of chemical starting points for antimalarial lead identification” (Nature, 2010)

System: HepG2
Test: GSK_TCMDC: Percent inhibition of human HepG2 cell line. Test compounds present at 10uM.
Type: functional

Structure (SMILES)	Inhibition [%]
CN1CCN(c2ccc(Nc3c(C(N)=O)cnc4cc(-c5ccoc5)ccc34)cc2)CC1.Cl	14
COc1ccc(Nc2nc(NC3CCCC3)cc(-c3ccc(OC)cc3)n2)cc1	12
CC(C)c1ccc(NC(=O)c2ccc(NCCCN(C)Cc3ccccc3)c([N+](=O)[O-])c2)cc1	21
O=C(Cn1c(CCc2cccc(F)c2F)cc(=O)c2ccccc21)N(Cc1ccc(-c2ccc(C(F)(F)F)cc2)cc1)C1CCN(CCN2CCOCC2)CC1.O=C(O)C(O)C(O)C(=O)O	53
CCOc1cccc2nc(NCCCNCc3ccc(Cl)c(Cl)c3)cc(NCCCNCc3ccc(Cl)c(Cl)c3)c12	96
O=C(Nc1ccc(C(=O)Oc2ccc3ccccc3c2)cc1)N[C@@H](Cc1ccc(O)cc1)C(=O)NC1CCN(Cc2ccc(O)cc2)C1.O=C(O)C(F)(F)F (some centres not stated)	1
COC(=O)C(Cc1ccccc1)C(CSCc1ccc(OC)cc1)C(=O)N[C@@H](C(=O)OC(C)(C)C)c1ccc(C(C)(C)C)cc1 (some centres not stated)	0
Cc1cc(N[C@@H](Cc2ccccc2)C(=O)NCCOc2ccccc2)nc(NCc2ccccc2C)n1.O=C(O)C(F)(F)F	32
Br.CCCC1N=C(N)N=C(N)N1c1ccc(CC)cc1 (configuration not stated)	11
Cl.N#Cc1ccc2c(c1)CCN(CCC1CCC(NC(=O)/C=C/c3nc4ccccc4s3)CC1)CC2 (configuration not stated)	6
CCN(CC)CCNc1ccnc2[nH]c3ccc(Cl)cc3c12	3
CCN1CCC(N(Cc2ccc(-c3ccc(C(F)(F)F)cc3)cc2)C(=O)Cn2c(SCc3cccc(F)c3F)cc(=O)c3ccccc32)C1.O=C(O)C(O)C(O)C(=O)O (configuration not stated)	42
